PMC5540273 (PLoS ONE, 2017)

Tested on: BMPR1B
Details: concentration: 1 μM, replicates: in singlicate; n = 1
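Note: KINOMEscan kinase panel screen.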

| Compound | %Inh |
| --- | --- |
| N#Cc1ccc(Oc2ccc(Nc3ncnc4cc[nH]c34)cc2Cl)cc1 | 8% |
| Cc1cc(N2CCC(NS(=O)(=O)c3ccc(F)cc3)CC2)nc(Nc2cccc(C#N)c2)n1.O=C(O)C(F)(F)F [GSK1653537] | 0% |
| O=C(NCCCN1CCCC1=O)c1cnc(NCc2cc(Cl)ccc2Cl)nc1NC1CCNCC1 | 0% |
| c1ccc(-c2ccc3c(-c4ccnc(Nc5ccc6c(c5)OCCO6)n4)cnn3n2)cc1 [GW818941] | 0% |
| CNc1nccc(-c2c(-c3ccc(F)cc3)ncn2CCCN2CCOCC2)n1 [SB-222516] | 0% |
| C[C@@H]1CCN(C(=O)CO)C[C@@H]1N(C)c1ncnc2[nH]ccc12 | 0% |
| Cn1ccc2ncnc(Oc3ccc(NC(=O)Nc4cccnc4)c(Cl)c3)c21 | 0% |
| O=C(c1ccc(-c2cc(-c3c[nH]nc3-c3ccccn3)ccn2)cc1)N1CCCC1 [GW792479] | 9% |
| O=C(Nc1n[nH]c2nc(-c3ccco3)c(Br)cc12)c1ccc(CN2CCCC2)cc1.O=C(O)[C@H](O)[C@@H](O)C(=O)O [SB-742352] | 0% |
| Nc1n[nH]c2nnc(-c3ccccc3)cc12 [SB-517389] | 0% |
| Oc1ccc2ncnc(Nc3ccc(OCc4ccccc4)cc3)c2c1 [GI262866] | 0% |
| O=C(CCO)NCCn1ccc2ncnc(Nc3ccc(Oc4cccc(C(F)(F)F)c4)c(Cl)c3)c21 | 0% |
| Nc1nc(-c2cccnc2)c(-c2ccnc3ccccc23)s1 [GW684083] | 55% |
| COc1ccc(Nc2nccc(N3CCC(NC(=O)c4cccc(NC(C)=O)c4)C3)n2)cc1 (stereo not drawn) [GSK1379732] | 0% |
| CC(=O)Nc1n[nH]c2ncc(-c3ccccc3)cc12 [SB-548492] | 21% |
| COc1ccc(Nc2nccc(N3CCC(NC(=O)Nc4ccc5c(c4)OCO5)C3)n2)cc1 (stereo not drawn) [GSK1379745] | 0% |
| CCCc1ccc(S(=O)(=O)NC2CCN(c3ccnc(Nc4ccc(OC)cc4)n3)C2)cc1 (stereo not drawn) [GSK1379737] | 0% |
| Nc1nccc2scc(-c3ccc4c(c3)CCN4C(=O)Cc3cc(F)ccc3F)c12 [GSK2587663] | 0% |

| Compound | %Inh |
| --- | --- |
| CS(=O)(=O)CCNCc1nc(-c2ccc3ncnc(Nc4ccc(OCc5cccc(F)c5)c(Cl)c4)c3c2)cs1.Cl [GW583340] | 0% |
| COc1ccc(NC(=O)Nc2ccc(C)c(-c3ccc(C(=O)Nc4ccncc4)cc3)c2)cc1 [GSK1398475] | 0% |
| FC(F)(F)c1cc(Nc2nccc(-c3c(-c4ccc(Cl)cc4)nn4ncccc34)n2)ccc1Cl [GW829351] | 0% |
| Cl.Cl.c1ccc(-c2cc3ccncc3cc2OC2CCNCC2)cc1 [GSK1122999] | 0% |
| Nc1nc(-c2ccc3c(N)n[nH]c3c2)cc(N2CCCCC2)n1 [GSK2228768] | 0% |
| COc1cc2c(Nc3cccc(NC(=O)c4ccccc4)c3)ncnc2cc1OCCCN1CCOCC1 [GSK223810] | 0% |
| Clc1cccc(-c2nc(Nc3ccncc3)c3ccccc3n2)c1 [GW873004] | 4% |
| CSc1ccc(NC2=C(c3ccccc3Cl)C(=O)NC2=O)cc1 [SB-342411] | 0% |
| O=C(Nc1ccccc1F)NC1CCN(c2ccnc(Nc3ccc(F)cc3)n2)C1 (stereo not drawn) [GSK1379722] | 0% |
| Cc1ccc(NC(=O)c2cccc(C#N)c2)cc1-c1ccc(C(=O)Nc2ccncc2)cc1 [GSK1398463] | 0% |
| Nc1nc(-c2ccc3c(N)n[nH]c3c2)cc(N2CCC[C@@H](C(=O)Nc3ccccc3)C2)n1.O=C(O)C(F)(F)F.O=C(O)C(F)(F)F [GSK2288359] | 0% |
| CCc1nc(-c2cccc(C)c2)c(-c2ccnc(NC(=O)c3ccccc3)c2)s1 | 9% |
| Cl.Fc1ccccc1COc1ccc(Nc2ncnc3ccc(-c4nnc(C(F)(F)F)o4)cc23)cc1Cl [GW424170] | 0% |
| Clc1cc(Nc2ncnc3cc[nH]c23)ccc1OCc1ccccn1 | 8% |
| CC(C)N1CCC(n2cnc(-c3ccc(F)cc3)c2-c2ccnc(N)n2)CC1 [SB-223132] | 0% |
| COC(=O)c1cccc(NC(=O)NCCNc2ccnc(Nc3ccc(F)cc3)n2)c1 [GSK1379883] | 0% |
| Cc1ccc(C)c(NC(=O)NCCNc2ccnc(Nc3ccc(F)cc3)n2)c1 [GSK1379878] | 0% |
| CCC(CC)(CC)n1cnc2c(N)ncnc21 [SKF-97620] | 16% |

Tested on: BMPR2
Details: concentration: 1 μM, replicates: in singlicate; n = 1

| Compound | %Inh |
| --- | --- |
| N#Cc1ccc(Oc2ccc(Nc3ncnc4cc[nH]c34)cc2Cl)cc1 | 25% |
| Cc1cc(N2CCC(NS(=O)(=O)c3ccc(F)cc3)CC2)nc(Nc2cccc(C#N)c2)n1.O=C(O)C(F)(F)F [GSK1653537] | 0% |
| O=C(NCCCN1CCCC1=O)c1cnc(NCc2cc(Cl)ccc2Cl)nc1NC1CCNCC1 | 0% |
| c1ccc(-c2ccc3c(-c4ccnc(Nc5ccc6c(c5)OCCO6)n4)cnn3n2)cc1 [GW818941] | 12% |
| CNc1nccc(-c2c(-c3ccc(F)cc3)ncn2CCCN2CCOCC2)n1 [SB-222516] | 30% |
| C[C@@H]1CCN(C(=O)CO)C[C@@H]1N(C)c1ncnc2[nH]ccc12 | 0% |
| Cn1ccc2ncnc(Oc3ccc(NC(=O)Nc4cccnc4)c(Cl)c3)c21 | 7% |
| O=C(c1ccc(-c2cc(-c3c[nH]nc3-c3ccccn3)ccn2)cc1)N1CCCC1 [GW792479] | 0% |
| O=C(Nc1n[nH]c2nc(-c3ccco3)c(Br)cc12)c1ccc(CN2CCCC2)cc1.O=C(O)[C@H](O)[C@@H](O)C(=O)O [SB-742352] | 0% |
| Nc1n[nH]c2nnc(-c3ccccc3)cc12 [SB-517389] | 0% |
| Oc1ccc2ncnc(Nc3ccc(OCc4ccccc4)cc3)c2c1 [GI262866] | 0% |
| O=C(CCO)NCCn1ccc2ncnc(Nc3ccc(Oc4cccc(C(F)(F)F)c4)c(Cl)c3)c21 | 0% |
| Nc1nc(-c2cccnc2)c(-c2ccnc3ccccc23)s1 [GW684083] | 28% |
| COc1ccc(Nc2nccc(N3CCC(NC(=O)c4cccc(NC(C)=O)c4)C3)n2)cc1 (stereo not drawn) [GSK1379732] | 9% |
| CC(=O)Nc1n[nH]c2ncc(-c3ccccc3)cc12 [SB-548492] | 47% |
| COc1ccc(Nc2nccc(N3CCC(NC(=O)Nc4ccc5c(c4)OCO5)C3)n2)cc1 (stereo not drawn) [GSK1379745] | 23% |
| CCCc1ccc(S(=O)(=O)NC2CCN(c3ccnc(Nc4ccc(OC)cc4)n3)C2)cc1 (stereo not drawn) [GSK1379737] | 8% |
| Nc1nccc2scc(-c3ccc4c(c3)CCN4C(=O)Cc3cc(F)ccc3F)c12 [GSK2587663] | 0% |

| Compound | %Inh |
| --- | --- |
| CS(=O)(=O)CCNCc1nc(-c2ccc3ncnc(Nc4ccc(OCc5cccc(F)c5)c(Cl)c4)c3c2)cs1.Cl [GW583340] | 0% |
| COc1ccc(NC(=O)Nc2ccc(C)c(-c3ccc(C(=O)Nc4ccncc4)cc3)c2)cc1 [GSK1398475] | 0% |
| FC(F)(F)c1cc(Nc2nccc(-c3c(-c4ccc(Cl)cc4)nn4ncccc34)n2)ccc1Cl [GW829351] | 4% |
| Cl.Cl.c1ccc(-c2cc3ccncc3cc2OC2CCNCC2)cc1 [GSK1122999] | 0% |
| Nc1nc(-c2ccc3c(N)n[nH]c3c2)cc(N2CCCCC2)n1 [GSK2228768] | 0% |
| COc1cc2c(Nc3cccc(NC(=O)c4ccccc4)c3)ncnc2cc1OCCCN1CCOCC1 [GSK223810] | 0% |
| Clc1cccc(-c2nc(Nc3ccncc3)c3ccccc3n2)c1 [GW873004] | 10% |
| CSc1ccc(NC2=C(c3ccccc3Cl)C(=O)NC2=O)cc1 [SB-342411] | 5% |
| O=C(Nc1ccccc1F)NC1CCN(c2ccnc(Nc3ccc(F)cc3)n2)C1 (stereo not drawn) [GSK1379722] | 13% |
| Cc1ccc(NC(=O)c2cccc(C#N)c2)cc1-c1ccc(C(=O)Nc2ccncc2)cc1 [GSK1398463] | 0% |
| Nc1nc(-c2ccc3c(N)n[nH]c3c2)cc(N2CCC[C@@H](C(=O)Nc3ccccc3)C2)n1.O=C(O)C(F)(F)F.O=C(O)C(F)(F)F [GSK2288359] | 10% |
| CCc1nc(-c2cccc(C)c2)c(-c2ccnc(NC(=O)c3ccccc3)c2)s1 | 8% |
| Cl.Fc1ccccc1COc1ccc(Nc2ncnc3ccc(-c4nnc(C(F)(F)F)o4)cc23)cc1Cl [GW424170] | 5% |
| Clc1cc(Nc2ncnc3cc[nH]c23)ccc1OCc1ccccn1 | 17% |
| CC(C)N1CCC(n2cnc(-c3ccc(F)cc3)c2-c2ccnc(N)n2)CC1 [SB-223132] | 0% |
| COC(=O)c1cccc(NC(=O)NCCNc2ccnc(Nc3ccc(F)cc3)n2)c1 [GSK1379883] | 0% |
| Cc1ccc(C)c(NC(=O)NCCNc2ccnc(Nc3ccc(F)cc3)n2)c1 [GSK1379878] | 0% |
| CCC(CC)(CC)n1cnc2c(N)ncnc21 [SKF-97620] | 53% |
